# Values without a mark were called inactive.
# Tests used:
# Assay in all cases: log2 ratio of Biotin-Ahx-Ub-VS probe labelling (fragment/DMSO); higher = less target engagement (more negative = stronger competition), active = hit call of the paper (q ≤ 0.05, log2 ratio ≤ -1)
# Settings in all cases: compound concentration: 200 uM; treatment time: 3 h
# OTUD6B = biological target: T1, OTUD6B (UniProt Q8N6M0)
# T1 sequence (whole entry): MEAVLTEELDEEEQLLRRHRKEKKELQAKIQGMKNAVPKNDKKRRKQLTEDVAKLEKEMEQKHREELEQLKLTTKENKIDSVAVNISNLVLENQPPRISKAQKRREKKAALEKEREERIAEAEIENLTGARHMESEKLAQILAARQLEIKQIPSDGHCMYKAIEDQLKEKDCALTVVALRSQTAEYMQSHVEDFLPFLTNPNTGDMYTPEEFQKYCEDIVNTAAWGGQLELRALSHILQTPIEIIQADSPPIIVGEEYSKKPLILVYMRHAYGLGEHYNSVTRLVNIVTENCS
# Procedure, shortened: (§1)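 Using Biotin-Ahx-Ub-VS at 0.5 µM final for 1 h, DUBs were labelled in HEK293T lysate (495 µg per sample) that had first been treated in triplicate with fragment at 200 µM or vehicle for 3 h. NeutrAvidin enrichment, LysC and trypsin digestion and diaPASEF LC-MS/MS followed. Spectronaut label-free quantities were global-median-normalised. Values are average log2 fragment/vehicle ratios by unpaired t-test, using proteins with ≥2 unique peptides.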
# OTUD7B = biological target: T2, OTUD7B (UniProt Q6GQQ9)
# T2 sequence (whole entry): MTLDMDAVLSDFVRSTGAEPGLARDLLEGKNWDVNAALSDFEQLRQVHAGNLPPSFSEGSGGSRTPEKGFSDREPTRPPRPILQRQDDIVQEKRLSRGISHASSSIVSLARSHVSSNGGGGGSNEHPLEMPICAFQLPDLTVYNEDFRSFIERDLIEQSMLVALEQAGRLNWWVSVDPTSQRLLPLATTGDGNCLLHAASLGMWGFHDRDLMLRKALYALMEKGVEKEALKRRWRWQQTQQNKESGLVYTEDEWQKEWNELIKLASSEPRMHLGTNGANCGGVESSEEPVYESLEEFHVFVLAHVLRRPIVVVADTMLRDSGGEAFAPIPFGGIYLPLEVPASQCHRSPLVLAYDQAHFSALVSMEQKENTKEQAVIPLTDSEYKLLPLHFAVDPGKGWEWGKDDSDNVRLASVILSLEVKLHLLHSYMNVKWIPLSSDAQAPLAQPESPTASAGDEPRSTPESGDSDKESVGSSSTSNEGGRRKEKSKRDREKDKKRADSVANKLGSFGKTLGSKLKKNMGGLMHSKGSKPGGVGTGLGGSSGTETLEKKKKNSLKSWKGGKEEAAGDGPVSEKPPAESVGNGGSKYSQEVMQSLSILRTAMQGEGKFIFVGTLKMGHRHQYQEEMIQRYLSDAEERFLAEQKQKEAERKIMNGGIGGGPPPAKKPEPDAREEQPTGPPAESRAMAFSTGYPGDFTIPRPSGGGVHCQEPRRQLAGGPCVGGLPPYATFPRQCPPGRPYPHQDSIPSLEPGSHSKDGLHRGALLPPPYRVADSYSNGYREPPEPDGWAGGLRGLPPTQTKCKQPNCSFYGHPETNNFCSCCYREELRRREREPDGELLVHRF
# Procedure, shortened: as §1
# PRPF8 = PRPF8 (UniProt Q6P2Q9)
# Procedure, shortened: as §1
# PSMD7 = biological target: T3, PSMD7 (UniProt P51665)
# T3 sequence (whole entry): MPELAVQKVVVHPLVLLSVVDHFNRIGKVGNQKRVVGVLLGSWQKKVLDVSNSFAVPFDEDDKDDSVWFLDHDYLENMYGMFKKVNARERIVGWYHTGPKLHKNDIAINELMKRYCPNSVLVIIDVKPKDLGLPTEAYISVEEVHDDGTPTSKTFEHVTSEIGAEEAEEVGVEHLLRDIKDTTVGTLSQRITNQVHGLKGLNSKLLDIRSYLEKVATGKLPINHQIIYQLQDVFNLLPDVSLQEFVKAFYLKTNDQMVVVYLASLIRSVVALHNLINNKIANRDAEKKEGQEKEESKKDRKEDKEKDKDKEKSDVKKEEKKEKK
# Procedure, shortened: as §1
# UCHL1 = UCHL1 (UniProt P09936)
# Chain of UCHL1 (P09936 whole entry, looked up): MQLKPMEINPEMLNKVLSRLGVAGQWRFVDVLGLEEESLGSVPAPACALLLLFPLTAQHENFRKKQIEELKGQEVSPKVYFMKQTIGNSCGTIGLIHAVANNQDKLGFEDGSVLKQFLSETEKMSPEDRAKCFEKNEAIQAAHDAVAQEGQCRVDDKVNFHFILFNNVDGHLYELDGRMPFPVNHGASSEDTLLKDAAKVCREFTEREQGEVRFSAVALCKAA
# Procedure, shortened: as §1
# UCHL3 = biological target: T4, UCHL3 (UniProt P15374)
# T4 sequence (whole entry): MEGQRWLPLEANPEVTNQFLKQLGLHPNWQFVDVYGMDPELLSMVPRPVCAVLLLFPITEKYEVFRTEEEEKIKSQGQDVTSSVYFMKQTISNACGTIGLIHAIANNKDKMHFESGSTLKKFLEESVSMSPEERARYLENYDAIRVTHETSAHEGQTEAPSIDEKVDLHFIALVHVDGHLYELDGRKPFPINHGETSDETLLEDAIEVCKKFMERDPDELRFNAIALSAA
# Procedure, shortened: as §1
# UCHL5 = biological target: T5, UCHL5 (UniProt Q9Y5K5)
# T5 sequence (whole entry): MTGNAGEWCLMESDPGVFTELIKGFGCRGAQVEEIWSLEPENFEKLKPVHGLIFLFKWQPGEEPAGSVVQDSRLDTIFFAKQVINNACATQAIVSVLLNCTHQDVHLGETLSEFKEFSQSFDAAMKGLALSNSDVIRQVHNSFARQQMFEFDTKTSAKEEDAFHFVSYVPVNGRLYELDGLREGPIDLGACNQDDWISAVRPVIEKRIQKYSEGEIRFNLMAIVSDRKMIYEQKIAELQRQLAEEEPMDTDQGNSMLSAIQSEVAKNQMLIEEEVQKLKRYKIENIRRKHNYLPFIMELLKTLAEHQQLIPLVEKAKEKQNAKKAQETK
# Procedure, shortened: as §1
# USP10 = USP10 (UniProt Q14694)
# Chain of USP10 (Q14694 whole entry): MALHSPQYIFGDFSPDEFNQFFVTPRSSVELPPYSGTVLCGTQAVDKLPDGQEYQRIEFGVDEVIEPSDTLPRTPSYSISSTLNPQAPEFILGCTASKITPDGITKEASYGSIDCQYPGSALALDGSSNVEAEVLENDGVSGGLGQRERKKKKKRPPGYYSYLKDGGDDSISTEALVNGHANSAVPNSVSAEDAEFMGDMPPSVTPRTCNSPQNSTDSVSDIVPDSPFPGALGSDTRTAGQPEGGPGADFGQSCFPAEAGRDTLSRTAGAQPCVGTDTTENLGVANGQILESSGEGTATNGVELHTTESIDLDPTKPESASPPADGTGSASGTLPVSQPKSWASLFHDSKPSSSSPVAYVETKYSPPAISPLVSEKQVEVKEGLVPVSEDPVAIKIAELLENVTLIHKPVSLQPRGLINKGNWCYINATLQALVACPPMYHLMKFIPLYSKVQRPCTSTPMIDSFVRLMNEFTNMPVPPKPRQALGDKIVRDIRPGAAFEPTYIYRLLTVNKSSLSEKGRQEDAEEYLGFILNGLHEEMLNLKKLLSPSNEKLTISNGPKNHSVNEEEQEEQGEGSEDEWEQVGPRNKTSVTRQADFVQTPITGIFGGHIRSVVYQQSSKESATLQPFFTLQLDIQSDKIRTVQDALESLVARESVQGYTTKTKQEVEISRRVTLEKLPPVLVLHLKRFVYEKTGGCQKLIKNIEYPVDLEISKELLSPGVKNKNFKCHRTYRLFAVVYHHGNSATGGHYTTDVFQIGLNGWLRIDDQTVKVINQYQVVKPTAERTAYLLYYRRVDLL
# Procedure, shortened: as §1
# USP15 = biological target: T6, USP15 (UniProt Q9Y4E8)
# T6 sequence (whole entry): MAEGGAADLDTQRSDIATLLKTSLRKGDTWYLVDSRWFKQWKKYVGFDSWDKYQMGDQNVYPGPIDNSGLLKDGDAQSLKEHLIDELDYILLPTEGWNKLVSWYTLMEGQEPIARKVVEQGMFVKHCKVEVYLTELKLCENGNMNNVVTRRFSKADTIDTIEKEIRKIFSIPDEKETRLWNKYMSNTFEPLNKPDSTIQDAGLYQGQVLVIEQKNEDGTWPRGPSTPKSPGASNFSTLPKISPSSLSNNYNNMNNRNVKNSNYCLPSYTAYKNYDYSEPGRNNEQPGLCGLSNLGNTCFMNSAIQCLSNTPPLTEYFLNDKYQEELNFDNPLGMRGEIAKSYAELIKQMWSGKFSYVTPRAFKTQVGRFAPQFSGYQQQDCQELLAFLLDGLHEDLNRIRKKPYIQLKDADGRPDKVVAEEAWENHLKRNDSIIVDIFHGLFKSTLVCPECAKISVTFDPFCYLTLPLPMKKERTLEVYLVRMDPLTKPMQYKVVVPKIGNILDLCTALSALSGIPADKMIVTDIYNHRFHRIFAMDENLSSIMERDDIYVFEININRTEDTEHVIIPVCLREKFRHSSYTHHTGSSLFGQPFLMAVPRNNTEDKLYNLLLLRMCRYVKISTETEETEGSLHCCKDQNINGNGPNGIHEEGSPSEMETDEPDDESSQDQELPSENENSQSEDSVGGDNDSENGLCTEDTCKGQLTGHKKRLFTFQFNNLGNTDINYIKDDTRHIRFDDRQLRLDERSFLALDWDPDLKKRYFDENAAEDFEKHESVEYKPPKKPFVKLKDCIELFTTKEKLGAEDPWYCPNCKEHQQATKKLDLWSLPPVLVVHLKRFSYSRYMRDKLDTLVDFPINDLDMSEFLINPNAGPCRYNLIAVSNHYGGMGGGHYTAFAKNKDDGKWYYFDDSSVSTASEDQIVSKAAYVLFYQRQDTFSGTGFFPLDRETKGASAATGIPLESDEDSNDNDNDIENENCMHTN
# Procedure, shortened: as §1
# USP16 = USP16 (UniProt Q9Y5T5)
# Chain of USP16 (Q9Y5T5 whole entry, looked up): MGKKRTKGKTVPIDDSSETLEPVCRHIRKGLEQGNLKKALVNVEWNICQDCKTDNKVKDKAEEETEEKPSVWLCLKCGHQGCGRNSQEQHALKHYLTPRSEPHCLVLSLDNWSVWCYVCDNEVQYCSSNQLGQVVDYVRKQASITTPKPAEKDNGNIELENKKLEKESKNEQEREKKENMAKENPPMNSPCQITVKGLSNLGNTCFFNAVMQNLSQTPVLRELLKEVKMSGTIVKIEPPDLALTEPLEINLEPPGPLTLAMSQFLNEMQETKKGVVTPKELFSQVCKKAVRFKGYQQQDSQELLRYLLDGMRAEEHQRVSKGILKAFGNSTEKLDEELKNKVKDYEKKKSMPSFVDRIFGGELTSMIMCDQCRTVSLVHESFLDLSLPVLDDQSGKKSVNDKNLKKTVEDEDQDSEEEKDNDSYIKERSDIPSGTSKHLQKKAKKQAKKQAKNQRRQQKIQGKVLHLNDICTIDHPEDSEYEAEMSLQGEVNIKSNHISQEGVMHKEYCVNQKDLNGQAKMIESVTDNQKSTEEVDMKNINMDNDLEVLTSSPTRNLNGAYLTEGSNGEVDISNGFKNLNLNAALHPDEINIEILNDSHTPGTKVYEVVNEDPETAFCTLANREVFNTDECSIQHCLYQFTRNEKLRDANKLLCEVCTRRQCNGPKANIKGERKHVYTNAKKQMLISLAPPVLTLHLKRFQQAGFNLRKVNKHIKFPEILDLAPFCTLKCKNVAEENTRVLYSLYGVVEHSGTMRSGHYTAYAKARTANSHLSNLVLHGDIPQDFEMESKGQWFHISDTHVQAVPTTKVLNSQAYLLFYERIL
# Procedure, shortened: as §1
compound,measurement,setting,value
CC(NC(=O)CCl)c1cccc(Cl)c1 (stereo not given),log2 ratio of Biotin-Ahx-Ub-VS probe labelling,OTUD6B,-0.345
same,log2 ratio of Biotin-Ahx-Ub-VS probe labelling,OTUD7B,-1.21 (active)
same,log2 ratio of Biotin-Ahx-Ub-VS probe labelling,PRPF8,-0.202
same,log2 ratio of Biotin-Ahx-Ub-VS probe labelling,PSMD7,-0.316
same,log2 ratio of Biotin-Ahx-Ub-VS probe labelling,UCHL1,-1.58 (active)
same,log2 ratio of Biotin-Ahx-Ub-VS probe labelling,UCHL3,-0.204
same,log2 ratio of Biotin-Ahx-Ub-VS probe labelling,UCHL5,-0.426
same,log2 ratio of Biotin-Ahx-Ub-VS probe labelling,USP10,-0.136
same,log2 ratio of Biotin-Ahx-Ub-VS probe labelling,USP15,-0.301
same,log2 ratio of Biotin-Ahx-Ub-VS probe labelling,USP16,0.118
